Source: PubChem BioAssay
Activity calls are given as the source filed them. No rule for the calls is given here.

assay: inhibition of Brca1/Bard1 split-luciferase complementation, confirmation, counter-screen for Mdm2/MdmX interaction inhibitor project, luminescence, single concentration (AID 504668); conditions: Brca1/Bard1 bimolecular luciferase complementation counterscreen, at 8 µM, hits give high values

Q: Which inhibition does the source give for COc1ccc2nc(N=Nc3ccc(O)c4ccccc34)sc2c1 here?
A: 35.3% (active)

Q: With Oc1c(C(c2ccccc2Cl)N2CCCC2)ccc2cccnc12 (configuration not stated) as the molecule, how does the inhibition read?
A: 31.4% (active)

Q: For Cc1cc(C)c2nc(N3CCC(C(=O)NCCCN4CC(C)CC(C)C4)CC3)sc2c1 (configuration not stated), which inhibition is on record?
A: 32.3% (active)

Q: With CCCC(O)(CCC)C(=O)NN(C(=O)CCl)c1cccc(C)c1 as the molecule, how does the inhibition read?
A: 23.7% (active)

Q: For CCC(=O)NC(c1cccs1)c1ccc2cccnc2c1O (configuration not stated), which inhibition is on record?
A: 23.3% (active)

Q: With O=C(N/N=C/c1ccccc1O)c1cccc(C(F)(F)F)c1 as the molecule, how does the inhibition read?
A: 35.8% (active)

Q: For CCN(CC)CCCN=C1N[C@@H](c2cccc(C(F)(F)F)c2)C(C(=O)OC)=C(C)N1CC, which inhibition is on record?
A: 30.4% (active)

Q: For O=c1c2ccccc2nc(-c2ccc(Cl)c(Cl)c2)n1O, which inhibition is on record?
A: 26.8% (active)

Q: Which inhibition does the source give for Cc1cc(C(=O)Nc2ccc(Cl)cc2)c(C)n1-c1ccccc1 here?
A: 30.6% (active)

Q: Which inhibition does the source give for CCc1ccc(/C=C/C(=O)c2c(C)cc(C)[nH]c2=O)cc1 here?
A: 30.6% (active)

Q: With CCC(NC(=O)Nc1nnc(C(F)(F)F)s1)(C(F)(F)F)C(F)(F)F as the molecule, how does the inhibition read?
A: 26.3% (active)

Q: For CCOc1ccc(/C=C/C(O)=C2/C(=O)NC3(C)CC2c2ccccc2O3)cc1OC (configuration not stated), which inhibition is on record?
A: 23.4% (active)

Q: Which inhibition does the source give for O=C(/C(N=Nc1cccc([N+](=O)[O-])c1)=C(/O)c1ccc(Br)cc1)C(F)(F)F here?
A: 24.9% (active)

Q: For CN(C)CCN(C(=O)/C=C/c1cccs1)c1nc2c(F)cc(F)cc2s1, which inhibition is on record?
A: 28.9% (active)

Q: Which inhibition does the source give for CC(=O)NC(c1cccs1)c1cc(F)c2cccnc2c1O (configuration not stated) here?
A: 30.4% (active)

Q: For N#CC(C#N)=C(Nc1ccc(F)cc1)SCc1cccc(F)c1, which inhibition is on record?
A: 23.3% (active)

Q: For Cn1nnnc1Sc1ncnc2scc(-c3cccc(S(C)(=O)=O)c3)c12, which inhibition is on record?
A: 27.4% (active)

Q: With CCS(=O)(=O)c1ccc(N=Nc2ccc(O)c3ncccc23)c(OC)c1 as the molecule, how does the inhibition read?
A: 31.8% (active)

Q: For COC1(OC)C(/C=C/c2ccc(C)cc2)C(C#N)(C#N)C1(OC)OC (configuration not stated), which inhibition is on record?
A: 35.3% (active)

Q: Which inhibition does the source give for CCOc1ccccc1CNC(=O)c1cc2oc3ccccc3c2n1CC here?
A: 25.6% (active)

Q: Which inhibition does the source give for C[C@@H](NC(=O)OC(C)(C)C)c1nnc(S(=O)(=O)Cc2ccccc2)o1 here?
A: 24.9% (active)

Q: With O=C(Nc1ccc(-c2nc3ccc(NC(=O)c4cccs4)cc3[nH]2)cc1)c1cccs1 as the molecule, how does the inhibition read?
A: 33.7% (active)
